Results on eleven molecules are retold here after PubChem BioAssay (NCI).

This is part of a sample that, as a whole, favours compounds with a hit. Of some 83,000 tested, about 20% had one in any assay.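 Percent growth is the endpoint: 0 to 100 indicates growth inhibition (40 means 60% inhibition), 0 means no net growth, and negative values indicate cell death.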 Unmarked numbers belong to inactive results. Activity calls are given as the source filed them. How the source made its calls: active means growth percent below 10; inactive means the rest.

Holding throughout (experiment): NCI-60 one-dose screen, 48 h (100 = growth as untreated, 0 = no growth, -100 = all killed)
Assay [1] concerns HT29 colon. Conditions: 10 µM unless noted.
Assay [2] relates to SNB-75 CNS. Conditions: 10 µM unless noted.
Assay [3] deals with SNB-19 CNS. Conditions: 10 µM unless noted.
Assay [4] relates to U251 CNS. Conditions: 10 µM unless noted.
The test system of assay [5] is PC-3 prostate. Conditions: 10 µM unless noted.
In assay [6] the test system is SK-MEL-5 melanoma. Conditions: 10 µM unless noted.
Assay [7] concerns UACC-62 melanoma. Conditions: 10 µM unless noted.
The subject of assay [8] is LOX IMVI melanoma. Conditions: 10 µM unless noted.
In assay [9] the test system is SK-MEL-28 melanoma. Conditions: 10 µM.
In assay [10] the test system is SK-MEL-2 melanoma. Conditions: 10 µM unless noted.
Assay [11] has as its system SN12C renal. Conditions: 10 µM unless noted.
Assay [12] concerns UO-31 renal. Conditions: 10 µM unless noted.
Assay [13] relates to ACHN renal. Conditions: 10 µM unless noted.
In assay [14] the test system is CAKI-1 renal. Conditions: 10 µM unless noted.
Assay [15] relates to A498 renal. Conditions: 10 µM unless noted.
Assay [16] deals with CCRF-CEM leukemia. Conditions: 10 µM unless noted.
In assay [17] the test system is MOLT-4 leukemia. Conditions: 10 µM unless noted.
Assay [18] relates to SR leukemia. Conditions: 10 µM unless noted.
The test system of assay [19] is EKVX NSCLC. Conditions: 10 µM unless noted.
Assay [20] relates to TK-10 renal. Conditions: 10 µM unless noted.

Turning to `Brc1ccc(Nc2nc3ccccc3nc2Nc2ccc(Br)cc2)cc1`, the growth is -46.1% (active) in assay [1]; -7.54% (active) in [2]; 16.6% in assay [3]; -58.5% (active) in assay [4]; -0.436% (active) in assay [5]; -85.6% (active) in assay [6]. The growth was -16.2% (active) in [7]; -87% (active) in [8]; -44.2% (active) in assay [9]; -58% (active) in assay [10]; -9.63% (active) in assay [11]; -25.7% (active) in assay [12]. Further, the growth in assay [13] was 4.91% (active); in assay [14], -16.3% (active); in [15] it was -18.1% (active); in [16] it was -15% (active); in assay [17], -21.4% (active); in assay [18], -23.5% (active).
On to `O=C(Nc1ccc(I)cc1F)c1cc(Cl)ccc1O`, for which the growth in assay [1] is 33.5%; in [2], -24.3% (active); in assay [3], 18.6%; in [4] it was 0.895% (active); in [5], 3.02% (active); in [7], -18.8% (active). The growth is 0.0612% (active) in [8]; -4.2% (active) in assay [9]; -30.8% (active) in assay [10]; 7.55% (active) in assay [19]; 2.43% (active) in assay [11]; 9.04% (active) in [12]. The growth in [20] was 10.5%; in [13] it was 6.15% (active); in assay [14] it was -12% (active); in assay [15], -64.4% (active); in assay [16] it was 7.89% (active); in assay [17], -30.5% (active).
As for `O=c1c2cc(F)ccc2sc2c(NCCCNCCO)nc3ccc(Cl)cc3c12`, the growth in [1] is -48.6% (active); in assay [2] it was 46.1%; in assay [3] it was 76.5%; in assay [4], 33%; in assay [5], 50.7%; in assay [7] it was 91.6%. For the same molecule, the growth is 14.6% in assay [8]; 99.9% in assay [9]; 105% in assay [10]; 88.8% in assay [19]; 67.4% in [11]; 58.5% in assay [12]. The growth was 77.1% in assay [20]; 60.8% in assay [13]; 27.8% in assay [14]; 60.7% in [15]; 13.7% in assay [16]; 18.7% in assay [17].
As to `CCOC(=O)c1cc2c(n1Cc1ccccc1OC)-c1oncc1CCC2`, the growth in assay [1] was 10.1%; in assay [2] it was -2.26% (active); in assay [3] it was 59.6%; in assay [4], 36.7%; in assay [5], 30.8%; in assay [6], 6.57% (active). The growth was 26.5% in assay [7]; 44.8% in assay [9]; 27.5% in [10]; 53.3% in [11]; 45.2% in assay [12]; 59.4% in assay [20]. The growth in assay [13] is 53.4%; in assay [14], 35.8%; in [15], -2.62% (active); in assay [16], 8.18% (active); in [17], 28.4%; in assay [18], 4.65% (active).
In the case of `O=c1c2cc(F)cc(Cl)c2sc2c(Cl)nc3ccccc3c12`, the growth in assay [1] is 101%; in [2], 84.6%; in assay [3] it was 96.5%; in [4], 105%; in assay [5] it was 98.9%; in assay [7] it was 92.2%. In addition, the growth is 80.9% in assay [8]; 108% in assay [9]; 108% in assay [10]; 97.9% in [19]; 76.8% in [11]; 72.6% in assay [12]. Moreover, the growth in assay [20] is 151%; in assay [13] it was 95.3%; in assay [14], 90.7%; in [15], 103%; in [16], 86.9%; in [17] it was 103%.
`O=C(COc1cc(O)c2c(=O)cc(-c3ccccc3)oc2c1)Nc1ccccc1C(F)(F)F`: the growth in [1] was 70.6%; in assay [2], -4.06% (active); in assay [3], 45.2%; in [4] it was 4.09% (active); in assay [5] it was 64.6%; in assay [7], 77.5%. The growth was 52% in assay [8]; 79.1% in assay [9]; 92% in assay [10]; 51.4% in assay [19]; 27.7% in assay [11]; 17.1% in assay [12]. The growth is -13.9% (active) in assay [20]; 17.8% in [13]; 22.3% in [14]; 55.9% in assay [15]; 58.6% in assay [16]; 52.1% in [17].
With `CCN(CC)c1cc(C)c2cc(NC(=O)c3cccc(OC)c3)ccc2n1`, the growth was 67.8% in assay [1]; 81.6% in assay [2]; 84.3% in assay [3]; 55% in [4]; 39.5% in assay [5]; 57.3% in [6]. Besides, the growth in assay [7] was 81%; in assay [9], 85.2%; in assay [10], 98.6%; in assay [11] it was 79.1%; in assay [20], 114%; in assay [13] it was 91.2%. Also, the growth is 73.2% in assay [14]; 29.2% in assay [15]; 24.8% in [16]; 32.7% in assay [17]; 43.5% in assay [18].
Regarding `O=C(CCc1nnc2sc(Cc3ccccc3Cl)nn12)c1nc2ncccc2[nH]1`, the growth in [1] was 104%; in [2], 67.7%; in assay [3], 93.3%; in [4], 104%; in assay [5], 85.6%; in assay [7], 83.2%. Moreover, the growth in [8] is 88%; in [9], 96.2%; in assay [10], 97.9%; in assay [19] it was 94.6%; in [11], 87.3%; in [12], 63.5%. The growth in assay [20] was 128%; in assay [13] it was 94.9%; in assay [14], 74.4%; in assay [15], 87.5%; in assay [16], 103%; in assay [17] it was 86.2%.
For `O=C(Nc1ccc(F)c(Cl)c1)Nc1ccc(Cl)c(Cl)c1`, the growth in assay [1] is 51.8%; in assay [2], 79.7%; in assay [3], 92.8%; in assay [4], 63.4%; in assay [5] it was 77%; in assay [6], 59.6%. In addition, the growth in assay [7] was 58.9%; in [9] it was 70.1%; in assay [10], 79.7%; in assay [11], 75.8%; in assay [12], 79.2%; in assay [13] it was 96%. Also, the growth was 76.1% in assay [14]; 69.6% in assay [15]; 64.8% in assay [16]; 43.9% in [17]; 10.2% in assay [18].
With `N#C/C(=C1\SC(=O)CN1c1ccccc1)c1nc2ccccc2s1`, the growth was 108% in [1]; 88.7% in assay [2]; 94.3% in assay [3]; 91.9% in assay [4]; 92% in assay [5]; 93.3% in assay [6]. Besides, the growth is 91.1% in assay [7]; 106% in [9]; 86.1% in assay [10]; 91% in assay [11]; 53.2% in assay [12]; 93.6% in assay [13]. For the same molecule, the growth in assay [14] is 89.9%; in [15] it was 82.4%; in [16] it was 84.4%; in assay [17], 84.2%; in assay [18], 76.4%.
As for `O=c1oc2ccc(F)cc2c(=O)n1-c1ccc(Cl)cc1F`, the growth in [1] is 26.7%; in [2], -13.6% (active); in assay [3], 16.1%; in assay [4], 2.3% (active); in [5] it was 0.0571% (active); in assay [7], -8.7% (active). For the same molecule, the growth in assay [8] is 16.9%; in [9], 14.7%; in [10], -28.7% (active); in assay [19], 9.11% (active); in [11], 1.59% (active); in assay [12] it was 1.41% (active). In addition, the growth is 5.92% (active) in assay [20]; 1.55% (active) in [13]; -21.5% (active) in assay [14]; -51% (active) in assay [15]; 12.7% in assay [16]; -5.46% (active) in assay [17].
